{
  "source": "the supplement of paper PMC8728848",
  "assay_in_all_cases": "glycan array binding signal (z-score within array); higher = stronger binding",
  "settings_in_all_cases": "glycan notation: IUPAC condensed, linker removed; mutation: E321K",
  "key": {"[1]": {"target": "Fuc(a1-2)Gal(b1-4)[Fuc(a1-3)]GlcNAc", "how_it_was_run": "(§1)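 Arrays were curated from the Consortium for Functional Glycomics database, 3228 in total, and kept only where the protein sequence was available. Binding is expressed as a within-array Z-score. This score was averaged across arrays of the same protein sequence at different concentrations or buffers and across linkers, and negative values can be read as non-binding.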"}, "[2]": {"target": "Fuc(a1-2)[GalNAc(a1-3)]Gal(b1-3)GlcNAc", "how_it_was_run": "as §1"}, "[3]": {"target": "Fuc(a1-2)[GalNAc(b1-3)]Gal", "how_it_was_run": "as §1"}, "Gal(a1-3)Gal": {"target": "Gal(a1-3)Gal", "how_it_was_run": "as §1"}, "Gal(a1-3)Gal(b1-4)GlcNAc": {"target": "Gal(a1-3)Gal(b1-4)GlcNAc", "how_it_was_run": "as §1"}, "[4]": {"target": "Gal(b1-4)GalNAc(a1-3)[Fuc(a1-2)]Gal(b1-4)GlcNAc", "how_it_was_run": "as §1"}, "Gal(b1-4)Glc": {"target": "Gal(b1-4)Glc", "how_it_was_run": "as §1"}, "[5]": {"target": "Gal(b1-4)GlcNAc(b1-3)Gal(b1-3)GlcNAc", "how_it_was_run": "as §1"}, "[6]": {"target": "Gal(b1-4)GlcNAc(b1-3)GalNAc", "how_it_was_run": "as §1"}, "[7]": {"target": "Gal(b1-4)GlcNAc(b1-6)[Gal(b1-3)]GalNAc", "how_it_was_run": "as §1"}, "Gal6S(b1-4)Glc6S": {"target": "Gal6S(b1-4)Glc6S", "how_it_was_run": "as §1"}, "[8]": {"target": "GlcNAc(b1-3)[GlcNAc(b1-6)]GalNAc", "how_it_was_run": "as §1"}, "GlcNAc(b1-4)GlcNAc": {"target": "GlcNAc(b1-4)GlcNAc", "how_it_was_run": "as §1"}, "[9]": {"target": "GlcNAc(b1-4)GlcNAc(b1-4)GlcNAc(b1-4)GlcNAc(b1-4)GlcNAc(b1-4)GlcNAc", "how_it_was_run": "as §1"}, "[10]": {"target": "Man(a1-2)Man(a1-2)Man(a1-6)[Man(a1-3)]Man", "how_it_was_run": "as §1"}, "[11]": {"target": "Neu5Ac(a2-3)Gal(b1-3)GalNAc6S", "how_it_was_run": "as §1"}, "[12]": {"target": "Neu5Ac(a2-3)Gal(b1-4)GlcNAc(b1-3)Gal(b1-3)GlcNAc", "how_it_was_run": "as §1"}, "[13]": {"target": "Neu5Ac(a2-3)Gal(b1-4)GlcNAc(b1-3)Gal(b1-4)[Fuc(a1-3)]GlcNAc", "how_it_was_run": "as §1"}, "[14]": {"target": "Neu5Ac(a2-3)Gal6S(b1-4)GlcNAc", "how_it_was_run": "as §1"}, "[15]": {"target": "Neu5Ac(a2-3)GalNAc(b1-4)GlcNAc", "how_it_was_run": "as §1"}, "[16]": {"target": "Neu5Ac(a2-6)Gal(b1-4)GlcNAc(b1-2)Man(a1-3)[GlcNAc(b1-2)Man(b1-4)GlcNAc(b1-2)Man(a1-6)]Man(b1-4)GlcNAc(b1-4)GlcNAc", "how_it_was_run": "as §1"}, "[17]": {"target": "Neu5Ac(a2-6)Gal(b1-4)GlcNAc(b1-3)Gal(b1-4)GlcNAc", "how_it_was_run": "as §1"}, "[18]": {"target": "Neu5Ac(a2-8)Neu5Ac(a2-8)Neu5Ac", "how_it_was_run": "as §1"}, "[19]": {"target": "Neu5Ac(a2-8)Neu5Ac(a2-8)Neu5Ac(a2-3)Gal(b1-4)Glc", "how_it_was_run": "as §1"}, "Neu5Ac(b2-6)GalNAc": {"target": "Neu5Ac(b2-6)GalNAc", "how_it_was_run": "as §1"}},
  "note": "The full list was thinned out, with the strongest signals kept by preference.",
  "data": [
    {"binder": "Surfactant Protein D (Human); Neck + Carbohydrate Recognition Domain (NCRD) (Homo sapiens) (protein) MLLFLLSALVLLTQPLGYLEAEMKTYSHRTMPSACTLVMCSSVESGLPGRDRDGREGPRGEKGDPGLPGAAGQAGMPGQAGPVGPKGDNGSVGEPGPKGDTGPSGPPGPPGVPGPAGREGALGKQGNIGPQGKPGPKGEAGPKGEVGAPGMQGSAGARGLAGPKGERGVPGERGVPGNTGAAGSAGAMGPQGSPGARGPPGLKGDKGIPGDKGAKGESGLPDVASLRQQVEALQGQVQHLQAAFSQYKKVELFPNGQSVGEKIFKTAQFVKPFTEAQLLCTQAGGQLASPRSAAENAALQQLVVAKNEAAFLSMTDSKTEGKFTYPTGESLVYSNWAPGKPNDDGGSEDCVEIFTNGKWNDRACGEKRLVVCEF", "values": [
      {"measurement": "glycan array binding signal (z-score)", "setting": "[1]", "result": -0.011},
      {"measurement": "glycan array binding signal (z-score)", "setting": "[2]", "result": -0.437},
      {"measurement": "glycan array binding signal (z-score)", "setting": "[3]", "result": -0.418},
      {"measurement": "glycan array binding signal (z-score)", "setting": "Gal(a1-3)Gal", "result": -0.277},
      {"measurement": "glycan array binding signal (z-score)", "setting": "Gal(a1-3)Gal(b1-4)GlcNAc", "result": 0.494},
      {"measurement": "glycan array binding signal (z-score)", "setting": "[4]", "result": -0.87},
      {"measurement": "glycan array binding signal (z-score)", "setting": "Gal(b1-4)Glc", "result": -0.968},
      {"measurement": "glycan array binding signal (z-score)", "setting": "[5]", "result": -0.871},
      {"measurement": "glycan array binding signal (z-score)", "setting": "[6]", "result": -0.758},
      {"measurement": "glycan array binding signal (z-score)", "setting": "[7]", "result": -0.831},
      {"measurement": "glycan array binding signal (z-score)", "setting": "Gal6S(b1-4)Glc6S", "result": 2.78},
      {"measurement": "glycan array binding signal (z-score)", "setting": "[8]", "result": -0.62},
      {"measurement": "glycan array binding signal (z-score)", "setting": "GlcNAc(b1-4)GlcNAc", "result": 2.94},
      {"measurement": "glycan array binding signal (z-score)", "setting": "[9]", "result": -0.106},
      {"measurement": "glycan array binding signal (z-score)", "setting": "[10]", "result": 0},
      {"measurement": "glycan array binding signal (z-score)", "setting": "[11]", "result": 0.404},
      {"measurement": "glycan array binding signal (z-score)", "setting": "[12]", "result": -0.578},
      {"measurement": "glycan array binding signal (z-score)", "setting": "[13]", "result": 0.062},
      {"measurement": "glycan array binding signal (z-score)", "setting": "[14]", "result": 0.549},
      {"measurement": "glycan array binding signal (z-score)", "setting": "[15]", "result": 3.92},
      {"measurement": "glycan array binding signal (z-score)", "setting": "[16]", "result": 5.34},
      {"measurement": "glycan array binding signal (z-score)", "setting": "[17]", "result": -0.587},
      {"measurement": "glycan array binding signal (z-score)", "setting": "[18]", "result": -0.381},
      {"measurement": "glycan array binding signal (z-score)", "setting": "[19]", "result": -0.475},
      {"measurement": "glycan array binding signal (z-score)", "setting": "Neu5Ac(b2-6)GalNAc", "result": 3.67}
    ]}
  ]
}
